{
  "source": "the supplement of paper PMC11006884",
  "note": "About 6,500 targets were measured; listed, in parts, are those with a hit and a random draw of the rest. About 2% of all pairs of compound and target were hits. Unmarked numbers belong to inactive results.",
  "data": [
    {"compound": "COC(=O)C#Cc1ccccc1 [methyl 3-phenylpropiolate]", "assay": "log2 ratio of iodoacetamide-alkyne labeling of the cysteine site, DMSO over compound (competition); higher = stronger covalent engagement of the cysteine by the compound, active = 1 or more", "conditions": "500 µM; treatment time 1 h; system: HEK293T cell lysate", "summary_of_the_method": "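HEK293T lysate (2 mg/mL) was incubated with electrophile (500 µM) or vehicle for 1 h at ambient temperature and then with iodoacetamide alkyne for 1 h. Labelled proteins were clicked to sCIP-TMT reagents, pooled, digested, enriched on streptavidin and measured by Orbitrap Eclipse LC-MS/MS with FAIMS, with FragPipe quantification. The per-cysteine log2 competition ratio is mean control-channel reporter intensity over mean compound-channel reporter intensity. Across three replicates with duplicate channels, cysteines quantified in only one replicate were excluded.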", "values": [
      {"target": "SAFB C404 (UniProt Q15424)", "log2 ratio of iodoacetamide-alkyne labeling": "1.14 (active)"},
      {"target": "CNBP C171 (UniProt P62633)", "sequence (P62633 whole entry, looked up)": "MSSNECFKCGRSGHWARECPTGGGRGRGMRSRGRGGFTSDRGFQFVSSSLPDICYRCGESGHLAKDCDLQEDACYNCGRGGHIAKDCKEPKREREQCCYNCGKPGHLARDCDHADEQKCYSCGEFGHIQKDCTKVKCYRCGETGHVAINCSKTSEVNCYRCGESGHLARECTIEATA", "log2 ratio of iodoacetamide-alkyne labeling": -0.0616},
      {"target": "EXOSC9 C9 (UniProt Q06265)", "log2 ratio of iodoacetamide-alkyne labeling": 0.307},
      {"target": "SPTAN1 C1930 (UniProt Q13813)", "log2 ratio of iodoacetamide-alkyne labeling": 0.167},
      {"target": "HNRNPU C450 (UniProt Q00839)", "sequence (Q00839 whole entry, looked up)": "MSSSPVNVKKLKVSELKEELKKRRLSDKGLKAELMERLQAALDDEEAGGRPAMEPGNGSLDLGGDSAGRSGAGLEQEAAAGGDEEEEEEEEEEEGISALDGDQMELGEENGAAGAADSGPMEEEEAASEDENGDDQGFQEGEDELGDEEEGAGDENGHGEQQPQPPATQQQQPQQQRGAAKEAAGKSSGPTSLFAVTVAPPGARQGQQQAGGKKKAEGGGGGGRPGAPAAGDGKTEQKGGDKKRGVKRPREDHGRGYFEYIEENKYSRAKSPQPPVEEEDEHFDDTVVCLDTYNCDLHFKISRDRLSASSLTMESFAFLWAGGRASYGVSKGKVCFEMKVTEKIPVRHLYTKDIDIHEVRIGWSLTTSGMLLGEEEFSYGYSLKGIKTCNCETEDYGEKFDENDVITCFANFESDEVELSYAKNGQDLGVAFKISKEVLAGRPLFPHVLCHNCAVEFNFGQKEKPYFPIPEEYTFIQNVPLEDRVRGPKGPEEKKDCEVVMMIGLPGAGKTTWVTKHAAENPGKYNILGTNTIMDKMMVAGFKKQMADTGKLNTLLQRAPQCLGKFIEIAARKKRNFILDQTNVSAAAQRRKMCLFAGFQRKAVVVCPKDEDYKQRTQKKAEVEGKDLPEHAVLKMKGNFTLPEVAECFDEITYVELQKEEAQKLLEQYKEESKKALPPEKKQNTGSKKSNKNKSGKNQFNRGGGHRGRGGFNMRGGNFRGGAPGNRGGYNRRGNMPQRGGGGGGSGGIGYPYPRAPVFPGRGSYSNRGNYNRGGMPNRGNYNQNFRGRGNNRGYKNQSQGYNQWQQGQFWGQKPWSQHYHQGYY", "log2 ratio of iodoacetamide-alkyne labeling": 0.018},
      {"target": "UniProt Q00341_C683", "log2 ratio of iodoacetamide-alkyne labeling": -0.0455},
      {"target": "GANAB C423 (UniProt Q14697)", "log2 ratio of iodoacetamide-alkyne labeling": 0.019},
      {"target": "UniProt P62244_C72", "log2 ratio of iodoacetamide-alkyne labeling": 0.177},
      {"target": "UniProt P84103_C6", "log2 ratio of iodoacetamide-alkyne labeling": 0.422},
      {"target": "GABPA C338 (UniProt Q06546)", "log2 ratio of iodoacetamide-alkyne labeling": 0.308},
      {"target": "NOTCH2 C1357 (UniProt Q04721)", "sequence (Q04721 whole entry, looked up)": "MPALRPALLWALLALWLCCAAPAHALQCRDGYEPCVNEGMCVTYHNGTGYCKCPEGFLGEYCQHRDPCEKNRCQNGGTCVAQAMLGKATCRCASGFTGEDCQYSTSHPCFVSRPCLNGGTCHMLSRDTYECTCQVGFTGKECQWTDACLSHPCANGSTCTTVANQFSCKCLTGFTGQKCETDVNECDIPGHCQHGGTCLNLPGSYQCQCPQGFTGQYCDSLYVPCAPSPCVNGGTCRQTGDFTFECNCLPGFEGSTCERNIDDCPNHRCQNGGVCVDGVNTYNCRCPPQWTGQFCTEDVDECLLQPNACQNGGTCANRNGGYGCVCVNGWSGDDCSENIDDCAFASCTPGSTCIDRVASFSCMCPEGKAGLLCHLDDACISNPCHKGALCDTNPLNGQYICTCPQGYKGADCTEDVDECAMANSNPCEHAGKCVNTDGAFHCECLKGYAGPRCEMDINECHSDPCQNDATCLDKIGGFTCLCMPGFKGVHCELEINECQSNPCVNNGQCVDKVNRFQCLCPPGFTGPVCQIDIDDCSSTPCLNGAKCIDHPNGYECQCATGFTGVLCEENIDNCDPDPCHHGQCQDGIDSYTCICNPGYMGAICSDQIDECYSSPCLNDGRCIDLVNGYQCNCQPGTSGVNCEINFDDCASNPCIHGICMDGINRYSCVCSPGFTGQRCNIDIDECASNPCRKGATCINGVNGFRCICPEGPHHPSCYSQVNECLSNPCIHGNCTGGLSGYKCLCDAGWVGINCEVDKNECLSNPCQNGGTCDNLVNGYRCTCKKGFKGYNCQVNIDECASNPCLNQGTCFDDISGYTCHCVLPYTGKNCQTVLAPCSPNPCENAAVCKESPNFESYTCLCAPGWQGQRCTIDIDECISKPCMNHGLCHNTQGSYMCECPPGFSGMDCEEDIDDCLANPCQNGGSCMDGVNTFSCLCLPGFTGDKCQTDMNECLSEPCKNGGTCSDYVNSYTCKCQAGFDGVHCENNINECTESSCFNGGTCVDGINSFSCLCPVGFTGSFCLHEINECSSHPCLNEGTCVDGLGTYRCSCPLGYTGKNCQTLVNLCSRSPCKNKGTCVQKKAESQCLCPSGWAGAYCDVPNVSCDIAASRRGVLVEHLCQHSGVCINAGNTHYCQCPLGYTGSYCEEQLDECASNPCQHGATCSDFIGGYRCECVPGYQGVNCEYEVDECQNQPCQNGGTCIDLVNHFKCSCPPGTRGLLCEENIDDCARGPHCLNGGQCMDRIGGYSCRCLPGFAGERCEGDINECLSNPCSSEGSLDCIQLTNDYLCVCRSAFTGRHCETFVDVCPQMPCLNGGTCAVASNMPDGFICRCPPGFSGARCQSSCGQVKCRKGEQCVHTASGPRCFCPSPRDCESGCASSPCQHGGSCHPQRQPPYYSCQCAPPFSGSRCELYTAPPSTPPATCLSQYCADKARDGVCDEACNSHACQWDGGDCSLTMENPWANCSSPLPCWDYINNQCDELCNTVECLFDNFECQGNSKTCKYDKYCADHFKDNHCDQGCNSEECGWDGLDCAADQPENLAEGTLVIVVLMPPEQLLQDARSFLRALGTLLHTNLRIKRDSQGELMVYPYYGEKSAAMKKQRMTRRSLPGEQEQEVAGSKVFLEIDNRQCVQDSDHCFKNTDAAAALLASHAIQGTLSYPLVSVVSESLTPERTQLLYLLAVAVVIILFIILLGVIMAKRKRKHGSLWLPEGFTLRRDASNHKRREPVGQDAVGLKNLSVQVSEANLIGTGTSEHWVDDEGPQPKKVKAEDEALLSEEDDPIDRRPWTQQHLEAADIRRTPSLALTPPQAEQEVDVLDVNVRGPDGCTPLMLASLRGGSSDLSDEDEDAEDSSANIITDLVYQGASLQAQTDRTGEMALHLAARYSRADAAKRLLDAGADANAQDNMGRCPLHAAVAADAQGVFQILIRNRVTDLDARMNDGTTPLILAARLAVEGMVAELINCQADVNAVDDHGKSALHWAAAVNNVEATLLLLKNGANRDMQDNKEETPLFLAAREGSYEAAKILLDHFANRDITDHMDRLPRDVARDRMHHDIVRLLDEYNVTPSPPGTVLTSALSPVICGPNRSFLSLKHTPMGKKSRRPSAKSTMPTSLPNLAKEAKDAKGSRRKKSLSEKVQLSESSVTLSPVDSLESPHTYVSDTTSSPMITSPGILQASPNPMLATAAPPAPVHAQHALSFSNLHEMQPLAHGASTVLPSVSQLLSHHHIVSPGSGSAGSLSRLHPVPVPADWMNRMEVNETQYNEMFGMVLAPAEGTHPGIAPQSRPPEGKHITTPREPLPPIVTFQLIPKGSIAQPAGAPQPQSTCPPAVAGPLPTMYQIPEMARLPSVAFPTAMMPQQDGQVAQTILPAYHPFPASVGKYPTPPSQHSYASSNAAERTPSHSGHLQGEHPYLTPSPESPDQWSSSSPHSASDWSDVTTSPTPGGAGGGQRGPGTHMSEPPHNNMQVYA", "log2 ratio of iodoacetamide-alkyne labeling": "1.55 (active)"},
      {"target": "SPCS2 C26 (UniProt Q15005)", "sequence (Q15005 whole entry, looked up)": "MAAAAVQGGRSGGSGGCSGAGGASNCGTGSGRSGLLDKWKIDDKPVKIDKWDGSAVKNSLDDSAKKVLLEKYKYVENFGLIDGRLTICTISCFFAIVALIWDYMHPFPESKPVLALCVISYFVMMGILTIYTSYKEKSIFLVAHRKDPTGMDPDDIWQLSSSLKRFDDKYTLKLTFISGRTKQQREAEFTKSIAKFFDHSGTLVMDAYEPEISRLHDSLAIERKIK", "log2 ratio of iodoacetamide-alkyne labeling": "1.62 (active)"},
      {"target": "PMPCA C466 (UniProt Q10713)", "sequence (Q10713 whole entry)": "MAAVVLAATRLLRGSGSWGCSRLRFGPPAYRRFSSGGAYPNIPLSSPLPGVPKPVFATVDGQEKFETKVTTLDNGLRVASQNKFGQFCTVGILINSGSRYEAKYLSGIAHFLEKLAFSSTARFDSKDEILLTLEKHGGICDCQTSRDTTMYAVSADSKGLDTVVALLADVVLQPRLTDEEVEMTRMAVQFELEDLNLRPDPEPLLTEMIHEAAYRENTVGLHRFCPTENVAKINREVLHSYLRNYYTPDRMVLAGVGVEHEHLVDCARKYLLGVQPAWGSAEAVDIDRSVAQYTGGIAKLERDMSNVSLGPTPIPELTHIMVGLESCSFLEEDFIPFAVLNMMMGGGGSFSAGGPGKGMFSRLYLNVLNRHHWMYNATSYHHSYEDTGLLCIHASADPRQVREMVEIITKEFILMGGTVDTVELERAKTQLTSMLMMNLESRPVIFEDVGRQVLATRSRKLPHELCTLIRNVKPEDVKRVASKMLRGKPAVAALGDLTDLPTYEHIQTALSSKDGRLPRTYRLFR", "log2 ratio of iodoacetamide-alkyne labeling": 0.00592},
      {"target": "ESPL1 C294 (UniProt Q14674)", "log2 ratio of iodoacetamide-alkyne labeling": 0.577},
      {"target": "MDC1 C128 (UniProt Q14676)", "log2 ratio of iodoacetamide-alkyne labeling": 0.14},
      {"target": "R3HDM1 C304 (UniProt Q15032)", "log2 ratio of iodoacetamide-alkyne labeling": 0.1},
      {"target": "UniProt P78527_C1904", "log2 ratio of iodoacetamide-alkyne labeling": 0.286},
      {"target": "PITRM1 C556 (UniProt Q5JRX3)", "log2 ratio of iodoacetamide-alkyne labeling": 0.0671},
      {"target": "SMC1A C987 (UniProt Q14683)", "log2 ratio of iodoacetamide-alkyne labeling": 0.473},
      {"target": "RRP12 C799 (UniProt Q5JTH9)", "log2 ratio of iodoacetamide-alkyne labeling": 0.107},
      {"target": "PPA1 C270 (UniProt Q15181)", "log2 ratio of iodoacetamide-alkyne labeling": 0.153},
      {"target": "UniProt Q02040_C542", "log2 ratio of iodoacetamide-alkyne labeling": 0.763},
      {"target": "LRRFIP1 C14 (UniProt Q32MZ4)", "sequence (Q32MZ4 whole entry, looked up)": "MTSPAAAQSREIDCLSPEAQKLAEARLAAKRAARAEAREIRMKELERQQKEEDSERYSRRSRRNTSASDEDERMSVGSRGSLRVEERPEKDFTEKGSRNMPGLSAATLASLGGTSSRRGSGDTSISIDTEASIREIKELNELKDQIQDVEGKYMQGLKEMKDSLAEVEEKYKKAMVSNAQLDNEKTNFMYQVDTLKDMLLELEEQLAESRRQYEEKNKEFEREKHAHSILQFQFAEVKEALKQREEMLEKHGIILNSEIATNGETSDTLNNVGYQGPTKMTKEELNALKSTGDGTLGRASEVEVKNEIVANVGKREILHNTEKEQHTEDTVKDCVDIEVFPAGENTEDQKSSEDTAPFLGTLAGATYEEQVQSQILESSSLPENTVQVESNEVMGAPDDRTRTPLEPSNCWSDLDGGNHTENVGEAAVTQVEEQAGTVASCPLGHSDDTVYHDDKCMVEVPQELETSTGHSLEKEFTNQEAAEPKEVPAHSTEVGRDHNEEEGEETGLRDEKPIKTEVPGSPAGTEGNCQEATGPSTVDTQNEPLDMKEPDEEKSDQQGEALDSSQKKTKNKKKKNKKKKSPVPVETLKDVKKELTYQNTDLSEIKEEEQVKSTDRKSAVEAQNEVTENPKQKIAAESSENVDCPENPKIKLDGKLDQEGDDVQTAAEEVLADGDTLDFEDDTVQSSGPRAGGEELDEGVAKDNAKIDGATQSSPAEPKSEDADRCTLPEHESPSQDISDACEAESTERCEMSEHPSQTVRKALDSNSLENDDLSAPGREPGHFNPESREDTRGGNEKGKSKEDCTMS", "log2 ratio of iodoacetamide-alkyne labeling": 0.0967},
      {"target": "AKAP12 C1399 (UniProt Q02952)", "log2 ratio of iodoacetamide-alkyne labeling": "1.16 (active)"},
      {"target": "SF3A1 C244 (UniProt Q15459)", "log2 ratio of iodoacetamide-alkyne labeling": 0.0803},
      {"target": "UniProt P62854_C77", "log2 ratio of iodoacetamide-alkyne labeling": 0.434},
      {"target": "SUCLG1 C172 (UniProt P53597)", "log2 ratio of iodoacetamide-alkyne labeling": "1.72 (active)"},
      {"target": "RRP1B C583 (UniProt Q14684)", "log2 ratio of iodoacetamide-alkyne labeling": 0.481},
      {"target": "AKAP12 C1139 (UniProt Q02952)", "log2 ratio of iodoacetamide-alkyne labeling": 0.521},
      {"target": "UniProt Q02930_C69", "log2 ratio of iodoacetamide-alkyne labeling": "1.09 (active)"},
      {"target": "SUCLG1 C181 (UniProt P53597)", "log2 ratio of iodoacetamide-alkyne labeling": "1.72 (active)"},
      {"target": "CTTN C112 (UniProt Q14247)", "log2 ratio of iodoacetamide-alkyne labeling": 0.88},
      {"target": "SPTAN1 C1622 (UniProt Q13813)", "log2 ratio of iodoacetamide-alkyne labeling": -0.0196},
      {"target": "UniProt Q12905_C37", "log2 ratio of iodoacetamide-alkyne labeling": 0.0335},
      {"target": "AKAP12 C1407 (UniProt Q02952)", "log2 ratio of iodoacetamide-alkyne labeling": "1.16 (active)"},
      {"target": "BLM C685 (UniProt P54132)", "log2 ratio of iodoacetamide-alkyne labeling": 0.197}
    ]}
  ]
}
